The values that follow come from PubChem BioAssay (NCI).

Molecules are shown by their SMILES. Compounds without any hit were thinned out: in the full panel of roughly 83,000, 20% have a hit.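 Values shown are percent growth following 48 h exposure of cells in 96-well plates to a single concentration of compound; below 10 was considered active.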 Unmarked numbers belong to inactive results.

For this test, the system named is A549/ATCC NSCLC. The test is described as follows: NCI-60 one-dose screen, 48 h (100 = growth as untreated, 0 = no growth, -100 = all killed). As to conditions: 10 µM unless noted.
As to `COc1ccc(/C=C(/C(=O)N2CCCCC2)c2cc(OC)c(OC)c(OC)c2)cc1`, the growth was 34.9%. Regarding `COc1ccc(OC)c(Cn2cc3c(c2)-c2oncc2CC3)c1`, the growth is 43.3%. With `COc1ccc(CN2C(=O)/C(=C\C(=O)c3ccc(OCCN4CCCCC4)cc3)c3ccccc32)cc1`, the growth was 96.4%.

Turning to `COc1ccc(/C=C2\SC(=O)N(Cc3cc(=O)oc4ccc(OC)cc34)C2=O)cc1`, the growth is 96.4%. For `O=c1oc2ccc3ccccc3c2cc1-c1ccnc2[nH]c(=S)[nH]c(=O)c12` the value was 97%. For `O=C(O)c1occ(Cl)c1Cl` the value was 97.8%; for `COc1ccc(Cn2cc3c(c2-c2ccccc2)CCc2cnoc2-3)cc1OC`, 41.3%.

Regarding `CCCCN(CCCC)CC(O)CN(CC)CC` (centres undefined), the growth is 99%. Then `O=C(/C=C/c1c[nH]c2ccccc12)c1cc2ccccc2o1`, with 89.5%; and `COc1ccc2sc(-n3nc4nc5n(c(=O)c4c3N)-c3ccccc3Sc3ccccc3-5)nc2c1`, with 68%; and `CCOC(=O)NNc1[nH]c(-c2ccc(OC)cc2)cc1C#N`, with 100%. For `COc1ccc(-c2cn3ccnc3c(-c3ccc4ncn(C5CCCCC5)c4c3)n2)cc1` the value was 31.4%.

As to `CCOC(=O)C1=NN(c2ccccc2)C2=NC(=O)/C(=C\c3cn(-c4ccccc4)nc3-c3cc4ccccc4o3)C(=O)N12`, the growth is 96.8%. For `O=C(/C=C1\C(=O)N(Cc2ccc([N+](=O)[O-])cc2)c2ccccc21)c1ccc(OCCN2CCCCC2)cc1` the value was 48.2%.
